Source: ChEMBL document CHEMBL3988442, “University of Dundee, Small-Polar-MMV Screening Library” (2021)
For some assays here: Measured potencies and affinities stand elsewhere.

Tests used:
Set-up in all cases: scale not given: direction of the effect not stated beside the values
[1] = target: Protein translocase subunit SecA (Escherichia coli (strain K12)) (UniProt P10408); test: Assay to Identify E. coli SecA ATPase Inhibitors; format: functional; conditions: 30 µM
[2] = target: T1, Ubiquitin-activating enzyme e1, putative (Leishmania donovani (strain BPK282A1)) (UniProt E9BSI1); test: Leishmania donovani Ubiquitin Activating Enzyme (LdE1); format: functional; conditions: 30 µM
T1 sequence (whole entry): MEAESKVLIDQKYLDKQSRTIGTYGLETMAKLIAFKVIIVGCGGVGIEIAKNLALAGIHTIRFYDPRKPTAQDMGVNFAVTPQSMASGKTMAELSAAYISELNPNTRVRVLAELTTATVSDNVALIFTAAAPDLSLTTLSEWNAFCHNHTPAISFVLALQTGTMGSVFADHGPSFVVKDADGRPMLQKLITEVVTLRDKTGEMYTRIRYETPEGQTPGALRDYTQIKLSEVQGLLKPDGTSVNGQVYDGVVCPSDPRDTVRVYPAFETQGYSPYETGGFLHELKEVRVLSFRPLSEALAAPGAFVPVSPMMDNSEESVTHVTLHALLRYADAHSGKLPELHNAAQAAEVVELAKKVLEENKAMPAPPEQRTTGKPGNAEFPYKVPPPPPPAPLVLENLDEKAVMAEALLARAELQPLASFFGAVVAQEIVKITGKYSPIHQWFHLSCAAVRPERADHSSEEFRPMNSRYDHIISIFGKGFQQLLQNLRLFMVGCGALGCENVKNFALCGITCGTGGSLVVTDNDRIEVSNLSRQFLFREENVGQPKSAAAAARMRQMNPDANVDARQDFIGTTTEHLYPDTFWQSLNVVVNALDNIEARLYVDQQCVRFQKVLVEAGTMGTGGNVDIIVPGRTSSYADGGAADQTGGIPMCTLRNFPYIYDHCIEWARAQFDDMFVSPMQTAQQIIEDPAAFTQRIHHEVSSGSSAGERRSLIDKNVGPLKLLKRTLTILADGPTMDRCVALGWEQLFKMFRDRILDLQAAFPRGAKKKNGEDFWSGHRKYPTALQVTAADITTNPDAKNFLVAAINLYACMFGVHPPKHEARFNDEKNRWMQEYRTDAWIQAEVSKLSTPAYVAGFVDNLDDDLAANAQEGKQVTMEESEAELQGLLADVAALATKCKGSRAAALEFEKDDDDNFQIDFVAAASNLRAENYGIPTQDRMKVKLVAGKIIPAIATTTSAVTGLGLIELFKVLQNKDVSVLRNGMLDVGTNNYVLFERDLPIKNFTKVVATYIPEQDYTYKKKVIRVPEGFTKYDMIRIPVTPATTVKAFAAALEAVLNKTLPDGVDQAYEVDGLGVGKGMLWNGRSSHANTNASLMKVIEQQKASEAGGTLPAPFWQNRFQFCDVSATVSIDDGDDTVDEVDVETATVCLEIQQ

[3] = target: AMP-activated protein kinase, AMPK (Homo sapiens) (UniProt P54646+O43741+P54619+Q9UGJ0+Q9Y478+Q13131+Q9UGI9); test: AMP-dependent Kinase enzyme assay. An in vitro enzyme assay that detects ADP turnover that is directly proportional to AMPK activity. This uses naive AMPK that is activated during the assay with MK-8722; format: functional; conditions: 30 µM
[4] = target: Sialic acid-binding Ig-like lectin 9 (Homo sapiens) (UniProt Q9Y336); test: Hs-Siglec9 ALPHAscreen SOP 20170721; conditions: 10 µM
Sialic acid-binding Ig-like lectin 9 (Homo sapiens), sequence (Q9Y336 whole entry): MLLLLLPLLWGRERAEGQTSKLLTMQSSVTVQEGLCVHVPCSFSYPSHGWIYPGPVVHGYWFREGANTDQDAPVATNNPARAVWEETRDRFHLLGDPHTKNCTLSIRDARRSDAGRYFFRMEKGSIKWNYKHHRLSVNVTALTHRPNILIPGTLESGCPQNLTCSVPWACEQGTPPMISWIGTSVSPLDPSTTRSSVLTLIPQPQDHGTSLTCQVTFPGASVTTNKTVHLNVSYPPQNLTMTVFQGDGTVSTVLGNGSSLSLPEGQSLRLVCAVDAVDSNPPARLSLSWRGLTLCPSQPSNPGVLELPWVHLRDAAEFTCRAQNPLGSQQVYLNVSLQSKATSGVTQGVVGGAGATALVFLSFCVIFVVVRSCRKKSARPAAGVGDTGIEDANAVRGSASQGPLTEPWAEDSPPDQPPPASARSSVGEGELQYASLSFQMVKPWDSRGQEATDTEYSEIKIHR

Trypanosoma cruzi = test: Trypanosoma cruzi phosphomannomutase and mannose-1-phosphate guanylyltransferase assay; format: functional; conditions: 10 µM
[5] = target: T2, Arginase-2, mitochondrial (Homo sapiens) (UniProt P78540); test: in vitro enzyme assay to detect the production of urea directly proportional to the activity of Arginase II; format: functional; conditions: 33.3 µM; further: in the data most compounds retested in dose-response had high values
T2 sequence (whole entry): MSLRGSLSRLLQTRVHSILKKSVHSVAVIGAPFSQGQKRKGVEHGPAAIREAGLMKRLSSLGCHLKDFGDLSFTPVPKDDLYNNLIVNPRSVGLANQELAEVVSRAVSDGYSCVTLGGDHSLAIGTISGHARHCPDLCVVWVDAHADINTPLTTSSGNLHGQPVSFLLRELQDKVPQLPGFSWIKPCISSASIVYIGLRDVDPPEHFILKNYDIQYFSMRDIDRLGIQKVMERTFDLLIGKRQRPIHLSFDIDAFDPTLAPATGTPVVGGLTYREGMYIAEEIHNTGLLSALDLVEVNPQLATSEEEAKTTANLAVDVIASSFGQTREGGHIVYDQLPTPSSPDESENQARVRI

[6] = target: T3, Proteasome subunit beta (Trypanosoma cruzi) (UniProt O96673); test: Trypanosoma cruzi proteasome chymotrypsin-like activity (TcProtChymo) assay.; further: in the data most compounds retested in dose-response had high values; format: functional; conditions: 9.37 µM
T3 sequence (whole entry): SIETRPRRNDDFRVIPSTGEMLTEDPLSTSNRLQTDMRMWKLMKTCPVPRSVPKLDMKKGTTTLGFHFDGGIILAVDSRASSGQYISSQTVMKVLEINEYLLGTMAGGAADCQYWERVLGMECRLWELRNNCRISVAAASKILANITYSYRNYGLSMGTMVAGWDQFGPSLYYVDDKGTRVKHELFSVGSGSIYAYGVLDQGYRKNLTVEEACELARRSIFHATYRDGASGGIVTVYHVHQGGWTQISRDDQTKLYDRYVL

Homo sapiens = species: Homo sapiens; test: To identify inhibition of the IFN signalling (Jak-Stat) pathway via expression of an eGFP reporter gene under the control of an IFN-stimulated response element (ISRE) containing MxA promoter.; format: functional; conditions: 30 µM
[7] = target: T4, Tyrosyl-tRNA synthetase, putative (Trypanosoma cruzi (strain CL Brener)) (UniProt Q4DSP6); test: Trypanosoma cruzi tyrosyl tRNA synthetase (TcYRS) _High Tyrosine SOP; format: functional; conditions: 30 µM; further: in the data most compounds retested in dose-response had high values
T4 sequence (whole entry): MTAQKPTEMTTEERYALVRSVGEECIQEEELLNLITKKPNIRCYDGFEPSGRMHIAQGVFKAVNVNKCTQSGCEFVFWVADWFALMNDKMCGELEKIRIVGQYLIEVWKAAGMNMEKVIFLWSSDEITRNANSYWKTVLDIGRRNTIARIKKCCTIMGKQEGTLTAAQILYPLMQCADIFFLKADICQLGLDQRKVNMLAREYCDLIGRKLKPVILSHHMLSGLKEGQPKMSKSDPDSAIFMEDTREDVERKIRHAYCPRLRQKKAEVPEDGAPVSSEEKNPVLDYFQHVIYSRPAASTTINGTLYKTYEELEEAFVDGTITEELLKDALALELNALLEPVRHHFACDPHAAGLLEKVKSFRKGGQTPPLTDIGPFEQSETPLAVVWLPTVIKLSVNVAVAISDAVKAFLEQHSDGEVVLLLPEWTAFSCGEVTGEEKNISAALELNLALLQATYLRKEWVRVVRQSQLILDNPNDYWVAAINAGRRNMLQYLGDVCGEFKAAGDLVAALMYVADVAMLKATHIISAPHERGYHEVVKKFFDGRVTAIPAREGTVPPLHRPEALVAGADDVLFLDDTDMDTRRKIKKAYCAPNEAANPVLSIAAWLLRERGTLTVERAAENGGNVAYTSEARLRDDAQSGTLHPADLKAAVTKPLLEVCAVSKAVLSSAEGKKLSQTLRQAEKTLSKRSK

[8] = target: T4, Tyrosyl-tRNA synthetase, putative (Trypanosoma cruzi (strain CL Brener)); test: Trypanosoma cruzi tyrosyl tRNA synthetase (TcYRS) SOP; format: functional; conditions: 30 µM
[9] = target: Chromo domain-containing protein 1 (Saccharomyces cerevisiae (strain ATCC 204508 / S288c) (Baker's yeast)) (UniProt P32657); test: ScCHD-1 Enzyme Inhibition Assay; format: functional; conditions: 30 µM; further: in the data most compounds retested in dose-response had high values
Chromo domain-containing protein 1 (Saccharomyces cerevisiae (strain ATCC 204508 / S288c) (Baker's yeast)), sequence (P32657 whole entry, the tested form may be a part): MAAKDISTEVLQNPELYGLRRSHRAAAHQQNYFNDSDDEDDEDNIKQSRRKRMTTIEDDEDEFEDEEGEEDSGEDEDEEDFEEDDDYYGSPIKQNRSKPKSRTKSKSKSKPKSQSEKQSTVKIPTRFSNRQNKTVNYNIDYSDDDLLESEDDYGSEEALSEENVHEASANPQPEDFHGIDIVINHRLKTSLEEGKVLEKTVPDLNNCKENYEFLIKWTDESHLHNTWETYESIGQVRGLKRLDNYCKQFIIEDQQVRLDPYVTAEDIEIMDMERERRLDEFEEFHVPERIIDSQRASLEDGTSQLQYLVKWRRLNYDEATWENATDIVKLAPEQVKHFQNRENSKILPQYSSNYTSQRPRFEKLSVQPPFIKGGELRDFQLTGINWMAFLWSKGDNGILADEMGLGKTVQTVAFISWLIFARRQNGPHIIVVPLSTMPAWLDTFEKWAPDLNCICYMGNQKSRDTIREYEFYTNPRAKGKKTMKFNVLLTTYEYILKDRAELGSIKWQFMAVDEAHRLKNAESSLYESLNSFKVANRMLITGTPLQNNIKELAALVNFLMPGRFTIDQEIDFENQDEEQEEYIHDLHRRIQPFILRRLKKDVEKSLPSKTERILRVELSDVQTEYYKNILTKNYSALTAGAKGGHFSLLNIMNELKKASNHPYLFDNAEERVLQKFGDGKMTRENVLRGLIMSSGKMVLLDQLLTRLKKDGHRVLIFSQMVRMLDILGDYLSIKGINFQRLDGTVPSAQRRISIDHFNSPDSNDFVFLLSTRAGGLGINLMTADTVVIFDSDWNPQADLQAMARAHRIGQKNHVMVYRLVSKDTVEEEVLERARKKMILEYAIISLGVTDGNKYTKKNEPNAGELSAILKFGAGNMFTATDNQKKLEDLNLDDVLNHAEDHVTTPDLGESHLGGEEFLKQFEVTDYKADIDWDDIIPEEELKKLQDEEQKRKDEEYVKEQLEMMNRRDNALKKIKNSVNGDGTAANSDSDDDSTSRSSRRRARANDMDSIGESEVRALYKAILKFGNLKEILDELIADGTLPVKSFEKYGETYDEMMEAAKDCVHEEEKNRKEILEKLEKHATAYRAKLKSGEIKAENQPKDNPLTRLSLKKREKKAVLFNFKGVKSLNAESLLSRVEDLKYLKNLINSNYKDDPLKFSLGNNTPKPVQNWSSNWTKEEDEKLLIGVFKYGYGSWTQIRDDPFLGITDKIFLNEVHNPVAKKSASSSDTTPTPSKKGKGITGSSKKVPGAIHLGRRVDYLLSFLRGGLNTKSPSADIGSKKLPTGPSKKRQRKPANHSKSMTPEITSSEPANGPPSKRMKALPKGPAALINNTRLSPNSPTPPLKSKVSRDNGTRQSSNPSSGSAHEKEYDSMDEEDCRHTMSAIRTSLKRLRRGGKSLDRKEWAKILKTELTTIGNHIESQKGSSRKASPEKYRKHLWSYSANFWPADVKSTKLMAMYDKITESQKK

Protein translocase subunit SecA (Escherichia coli (strain K12)), sequence (P10408 whole entry): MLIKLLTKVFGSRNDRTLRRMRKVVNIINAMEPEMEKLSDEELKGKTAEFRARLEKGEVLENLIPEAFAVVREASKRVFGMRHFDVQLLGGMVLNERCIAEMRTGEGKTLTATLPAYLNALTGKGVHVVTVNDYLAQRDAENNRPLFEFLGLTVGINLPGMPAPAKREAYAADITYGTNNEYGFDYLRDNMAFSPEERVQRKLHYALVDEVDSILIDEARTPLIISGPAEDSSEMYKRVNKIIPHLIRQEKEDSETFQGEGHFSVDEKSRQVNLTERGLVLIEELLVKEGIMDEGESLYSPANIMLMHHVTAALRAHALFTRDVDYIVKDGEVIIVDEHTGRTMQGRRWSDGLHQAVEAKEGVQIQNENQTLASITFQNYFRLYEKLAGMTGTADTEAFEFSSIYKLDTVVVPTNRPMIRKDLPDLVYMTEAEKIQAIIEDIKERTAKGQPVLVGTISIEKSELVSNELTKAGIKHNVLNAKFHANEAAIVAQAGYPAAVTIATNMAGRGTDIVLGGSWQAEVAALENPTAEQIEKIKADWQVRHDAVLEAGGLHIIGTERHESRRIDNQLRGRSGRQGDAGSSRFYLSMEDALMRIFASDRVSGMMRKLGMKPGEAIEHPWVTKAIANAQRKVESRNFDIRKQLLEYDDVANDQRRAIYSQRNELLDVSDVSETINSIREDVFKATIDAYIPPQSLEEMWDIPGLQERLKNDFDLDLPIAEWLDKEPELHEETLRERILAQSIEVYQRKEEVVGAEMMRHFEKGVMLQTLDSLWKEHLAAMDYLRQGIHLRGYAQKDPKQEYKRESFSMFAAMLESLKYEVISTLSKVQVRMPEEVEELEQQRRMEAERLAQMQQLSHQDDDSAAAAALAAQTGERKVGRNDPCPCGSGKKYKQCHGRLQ

| SMILES | Percent Effect [1] | Percent Effect [2] | Percent Effect [3] | Percent Effect [4] | Percent Effect (Trypanosoma cruzi) | Percent Effect [5] | Percent Effect [6] | Percent Effect (Homo sapiens) | Percent Effect [7] | Percent Effect [8] | Percent Effect [9] |
| --- | --- | --- | --- | --- | --- | --- | --- | --- | --- | --- | --- |
| Cc1cc(NC(=O)CN(C)C2CCCN(c3cccnn3)C2)n(C)n1 (configuration not stated) | -4.44% | 7.89% | -28.4% | 2.85% | 12.2% | -1.8% | 10.6% | -5.3% | 4.43% | 13.6% | 6.51% |
| O=C(O)C1(Cc2ccccc2Cl)CCN(c2ncccc2F)CC1 | -0.132% | 5.41% | -2.78% | 5.67% | 1.54% | 1.91% | 19.5% | 7.74% | 6.88% | 2.44% | -3.4% |
| O=C(c1n[nH]c(=O)c2ccccc12)N1CCCCC1c1ccn[nH]1 (configuration not stated) | -1.96% | 1.35% | 14.9% | -7.74% | -5.53% | -8.12% | 1.72% | 0.863% | 4.3% | 6.49% | -5.69% |
| CC(C)C(=O)NCc1cccc(N2CCCCC2=O)c1 | -6.2% | 18.2% | -3.27% | -10.4% | 5.78% | 1.05% | 11.7% | 0.702% | 3.81% | 21.2% | -12.3% |
| CCn1cc(C(=O)NC2CCN(S(C)(=O)=O)CC2)c2ccccc21 | -3.22% | 16.2% | -3.16% | 22.3% | 4.01% | 0.248% | 5.41% | 6.18% | 2.15% | 16.1% | -6.57% |
| CC(=O)Nc1nc(C(=O)N2CCCC(c3cc(C)[nH]n3)C2)cs1 (configuration not stated) | -6.81% | -28.9% | -1.06% | 8.53% | 6.63% | 0.36% | 2.28% | 2.32% | 4.43% | 11.1% | 0.638% |
| c1cncc(COCc2nnc3n2CCN(Cc2ccsc2)C3)c1 | -1.63% | 13% | 2.4% | 6.44% | -2.26% | -23.4% | 19.6% | 25% | 3.23% | 8.64% | -2.81% |
| O=C(NCC1CC1)C1CN(C(=O)c2cccc(Cl)c2)CC12CCOCC2 (configuration not stated) | 1.58% | 10.4% | 52.3% | -13.8% | -9.37% | 5.81% | 16.4% | 12.4% | 2.12% | -8.97% | -9.61% |
| CCOC(=O)c1sc2ccsc2c1CNC(=O)CC | -4.75% | 16.2% | -8.58% | 18.5% | 7.15% | -0.185% | 1.44% | 19% | 4.95% | 13.4% | 38.4% |
| Cn1c(C2CC2)nc2c1CCN(CCOc1ccc(C#N)cc1)C2 | -3.25% | -15.6% | 4.37% | 6.69% | 2.43% | -1.07% | 4.22% | -24.9% | 6.8% | 2.44% | -8.18% |
| Cc1ccc2nc(C3CCN(CCO)CC3)nn2c1 | 1.65% | 10.7% | 6.44% | 9.27% | -2.51% | -59.7% | 4.79% | 23.1% | 2.08% | 10% | -0.68% |
| COC[C@@]12CCO[C@@H]1CCN(Cc1ccccc1F)C2 | -2.12% | 11% | -5.09% | 8.1% | 5.75% | -2.79% | 10.5% | 3.87% | 4.17% | 8.64% | -4.87% |
| N#Cc1ncn(CC(=O)Nc2cc(Cl)ccc2F)n1 | -7.02% | 13.7% | 6.62% | 0.779% | 1.59% | -4.79% | 1.8% | -12.8% | 3.12% | 6.17% | 1.6% |
| O=C(c1ccc(F)c(F)c1)N1CCCSCC1CN1CCCC1 (configuration not stated) | -3.82% | 0% | 4.53% | -1.26% | 2.86% | -0.645% | 8.7% | -1.06% | 7.41% | 16.7% | -8.34% |
| OCCN1CCN(Cc2coc(-c3ccc(Cl)cc3)n2)CC1 | -2.69% | -2.6% | 3.9% | 4.43% | 3% | 4.27% | 1.35% | -6.89% | 0% | 7.32% | -3.24% |
| Cc1cc(C[S+]([O-])CC(=O)NCC(C)C)no1 (configuration not stated) | -4.4% | 18.2% | 6.46% | -1.61% | -2.06% | -2.49% | 0.676% | -13.6% | 7.77% | 12.2% | -5.33% |
| COC(=O)C(c1cc(F)ccc1F)N(C)C(=O)c1csnn1 (configuration not stated) | 1.09% | 16.5% | 3.37% | -5.43% | -5.64% | -1.5% | 14.4% | 21.4% | 6.25% | 12.7% | -27.1% |
| NC(=O)c1cccc(CC2CCN(C(=O)CCCN3CCOCC3)C2)c1 (configuration not stated) | -2.51% | -2.74% | 4.39% | -12.6% | -1.18% | -2.27% | -3.02% | 6.37% | 2.15% | 2.5% | -1.16% |
| Cc1cnn(CC2CN(CC(=O)Nc3sccc3C#N)CCO2)c1 (configuration not stated) | -4.12% | 7.89% | 0.0642% | 13% | 0.564% | 5.75% | 3.17% | 18.2% | 4.41% | 7.32% | -1.67% |
| CN(C)C(=O)CN1CCCC2(CCN(c3ccsc3)C2=O)C1 (configuration not stated) | -1.45% | 10.7% | 2.54% | -9.8% | -5.71% | 0.233% | 7.84% | 14.6% | -1.06% | -32% | -5.89% |
| O=C(O)c1cc2c(nc1O)CC(c1cccc(Cl)c1)CC2=O (configuration not stated) | -6.48% | 1.33% | 28.2% | 2.46% | -5.7% | -6.16% | 7.21% | 1.57% | 4.23% | 2.56% | -9.15% |
| Cc1ccc(NC2CCN(C(=O)Cc3ccc(C#N)cc3)CC2)nn1 | -4.53% | 2.7% | -6.02% | 18.2% | 4.81% | -4.41% | 3.24% | -19.9% | 6.4% | 18.5% | -10.7% |
